Where “and” joins values, the source holds several entries; their conditions need not be identical. Identical values can stand only once. The campaign covered roughly 5,500 compounds. About 2,000 (36%) were called active. Inconclusive results (about 18%) are left out. Cut-off read from the data, not from the text of the source: active = normalized growth mostly below about 0.91 (no sharp cut-off); inconclusive = no clear call, values can overlap the other calls; inactive = mostly above about 0.92. The list shows a part of the results.
Assay: chemical genetic growth profiling, strain panel (AID 1159580);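 note: tested at 20 µM; growth read once vehicle control cultures reached saturation at 30 °C; 1 = growth at the plate median or of vehicle wells; lower values mean less growth of the strain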
Conditions: S. cerevisiae deletion strains, growth OD

Measured: normalized growth

Nc1ccc(C(=O)O)c(O)c1
inactive: locus YAL021C, strain ccr4, hits give low values 0.972 | locus YAL026C, strain drs2, hits give low values 1 | locus YAL030W, strain snc1, hits give low values 1 | locus YBL061C, strain skt5, hits give low values 0.989 | locus YBR009C, strain hhf1, hits give low values 1.02 | locus YBR021W, strain FUR4, hits give low values 1.01 | locus YBR023C, strain chs3, hits give low values 0.984 | locus YBR171W, strain sec66, hits give low values 0.98 | locus YBR229C, strain ROT2, hits give low values 1 | locus YBR231C, strain swc5, hits give low values 1 | locus YBR279W, strain paf1, hits give low values 0.996 | locus YCL011C, strain gbp2, hits give low values 0.991 | locus YCL016C, strain dcc1, hits give low values 0.965 | locus YCL029C, strain bik1, hits give low values 0.997 | locus YCL061C, strain MRC1, hits give low values 0.979 | locus YCL069W, strain vba3, hits give low values 0.99 | locus YCR088W, strain abp1, hits give low values 0.997 | locus YDL005C, strain med2, hits give low values 0.989 | locus YDL035C, strain GPR1, hits give low values 1.02 | locus YDL040C, strain nat1, hits give low values 0.99 | locus YDL074C, strain BRE1, hits give low values 1.01 | locus YDL101C, strain DUN1, hits give low values 1.01 | locus YDL134C, strain PPH21, hits give low values 1 | locus YDL185W, strain tfp1, hits give low values 1 | locus YDL192W, strain arf1, hits give low values 0.994 | locus YDR001C, strain nth1, hits give low values 0.989 | locus YDR069C, strain doa4, hits give low values 1 | locus YDR101C, strain arx1, hits give low values 1.01 | locus YDR137W, strain rgp1, hits give low values 0.959 | locus YDR150W, strain NUM1, hits give low values 1.01 | locus YDR159W, strain sac3, hits give low values 1.02 | locus YDR162C, strain NBP2, hits give low values 1.01 | locus YDR195W, strain ref2 0.996 | locus YDR297W, strain sur2, hits give low values 1.01 | locus YDR318W, strain mcm21, hits give low values 1.01 | locus YDR334W, strain swr1, hits give low values 0.98 | locus YDR335W, strain msn5, hits give low values 0.993 | locus YDR388W, hits give low values 1 | locus YDR392W, strain spt3, hits give low values 0.931 | locus YDR502C, strain sam2, hits give low values 0.998 | locus YEL003W, strain gim4, hits give low values 1.02 | locus YEL037C, strain rad23, hits give low values 1 | locus YEL061C, strain CIN8 (second series), hits give low values 0.994 | locus YEL061C, strain CIN8, hits give low values 1.01 | locus YER015W, strain faa2, hits give low values 0.999 | locus YER016W, strain bim1, hits give low values 1 | locus YER110C, hits give low values 1 | locus YER111C, strain swi4, hits give low values 0.984 | locus YER155C, strain BEM2 (second series), hits give low values 1 | locus YER155C, strain BEM2, hits give low values 1 | locus YER167W, strain BCK2, hits give low values 1.01 | locus YFR010W, strain ubp6, hits give low values 1 | locus YGL078C, strain dbp3, hits give low values 0.995 | locus YGL086W, strain mad1, hits give low values 0.997 | locus YGL167C, strain pmr1, hits give low values 0.992 | locus YGL173C, strain kem1, hits give low values 0.99 | locus YGL227W, strain vid30, hits give low values 0.991 | locus YGL240W, strain doc1, hits give low values 0.997 | locus YGL248W, strain PDE1, hits give low values 0.999 | locus YGL253W, strain hxk2, hits give low values 0.978 | locus YGR135W, strain pre9, hits give low values 0.993 | locus YGR252W, strain gcn5, hits give low values 0.959 | locus YHR013C, strain ard1, hits give low values 0.961 | locus YHR027C, strain rpn1, hits give low values 0.997 | locus YHR030C, strain SLT2, hits give low values 0.974 and 1.01 and 1.07 | locus YHR079C, strain IRE1 (second series), hits give low values 1 | locus YHR079C, strain IRE1, hits give low values 1.02 and 1.04 | locus YHR094C, strain hxt1, hits give low values 0.997 | locus YHR129C, strain ARP1, hits give low values 1.01 | locus YHR142W, strain chs7, hits give low values 0.964 | locus YHR200W, strain rpn10, hits give low values 0.999 | locus YIL066C, strain RNR3, hits give low values 1.03 | locus YIL073C, strain SPO22, hits give low values 1.04 | locus YIL125W, strain kgd1, hits give low values 1 | locus YIR030C, strain dcg1, hits give low values 1 | locus YJL092W, strain hpr5, hits give low values 0.984 | locus YJL095W, strain BCK1 (second series), hits give low values 0.997 | locus YJL095W, strain BCK1, hits give low values 0.994 and 1.01 and 1.04 | locus YJL115W, strain asf1, hits give low values 0.99 | locus YJL129C, strain trk1, hits give low values 0.968 | locus YJL134W, strain LCB3, hits give low values 1.01 | locus YJL154C, strain vps35, hits give low values 0.99 | locus YJL164C, strain tpk1, hits give low values 1.01 | locus YJL166W, strain qcr8, hits give low values 0.962 | locus YJL168C, strain set2, hits give low values 1 | locus YJL187C, strain SWE1 (second series), hits give low values 1.01 | locus YJL187C, strain SWE1, hits give low values 0.999 | locus YJR043C, strain POL32, hits give low values 1.01 | locus YJR066W, strain TOR1, hits give low values 0.963 and 0.985

Source: PubChem BioAssay AID1159580 (chemical genetic matrix, 2015)
